# Assay results taken from the supplement of paper PMC7335073.
# Over roughly 4,100 sequences, “relative CpG methylation activity (normalised to average over all NNNCGNNN flanks)” has its median near 0.87; the highest 2% begin near 2.4. The sample holds the highest values, similar sequences and a random draw of the others, so the mix is not that of the screen.
# Target: DNMT3A catalytic domain (mouse) (UniProt O88508)
# Test: relative CpG methylation activity (normalised to average over all NNNCGNNN flanks) (relative (1 = mean)); higher = more methylation of the central CpG
# Details: system: in vitro, murine catalytic domain; CpG state: hemimethylated substrate pool; residues: 608-908
# Experimental: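 Deep enzymology: a pool of dsDNA substrates with a central CpG flanked by 10 random nucleotides on each side was methylated by the murine DNMT3A or DNMT3B catalytic domain (0.8 mM SAM, 37 °C, 60 min). Methylation was then read out by hairpin ligation, bisulfite conversion and NGS. Values are the average methylation of each NNNCGNNN context (±3 flanks; the outer flanks are random and averaged over), normalised to the overall mean, so 1 = average activity.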
row,Sequence,relative CpG methylation activity
1,GATCGCCA,0.923
2,TTACGCCG,2.29
3,TCCCGCCC,1.99
4,CCTCGCAA,1.31
5,GTGCGCTA,1.91
6,GCCCGTTT,0.909
7,CGCCGCCA,1.25
8,ATGCGGTG,0.407
9,AACCGCCT,1.76
10,CATCGGAG,0.238
11,CCACGCTA,1.53
12,GTACGCAC,1.87
13,GCTCGGAA,0.694
14,TATCGAGC,0.705
15,ACGCGAGT,0.94
16,CTTCGCTT,1.78
17,GCACGGGA,1.04
18,GTCCGCCA,1.87
19,TCTCGGTG,0.645
20,CGTCGTAG,0.312
21,TGTCGGAA,0.614
22,CTCCGAAG,1.01
23,CTACGTAC,1.9
24,GTGCGACC,1.61
25,GGTCGCTG,0.804
26,TTACGCAA,2.55

row,Sequence,relative CpG methylation activity
1,TGGCGGCC,1
2,ACACGAGC,1.54
3,AGCCGGGA,0.357
4,GTACGCTT,2.66
5,TTCCGTCG,2.09
6,TCCCGTAT,0.643
7,ACCCGCCG,1.76
8,GATCGCCG,0.545
9,CTACGTGT,1.07
10,GGGCGCCA,1.15
11,ACACGCCA,2.02
12,ATACGCGA,1.33
13,AGGCGCAG,0.331
14,TACCGGGC,0.455
15,CCACGCCA,1.91
16,CCTCGCCC,2.6
17,TTCCGCCC,2.77
18,AAACGTAA,0.891
19,TGACGTCA,0.989
20,CTACGCTC,2.66
21,AGCCGCAG,0.256
22,ACACGCTT,2.37
23,ACACGCAC,1.72
24,ATCCGCCC,2.96
25,GTCCGTTG,1.25
26,CTCCGATC,2.41

row,Sequence,relative CpG methylation activity
1,CTCCGCCT,2.45
2,TTACGTAA,2.54
3,TTTCGCCG,1.83
4,ACTCGATG,0.513
5,GTACGTCT,2.06
6,CTCCGCCC,2.44
7,CCTCGGAG,0.294
8,TTACGTAT,1.48
9,TCACGTCA,2.03
10,CTACGGTC,1.92
11,GCCCGAAA,1.39
12,TTACGAGC,2.12
13,ATACGCTA,2.15
14,ACACGGTC,1.41
15,ATGCGCCC,2.44
16,TTACGGCC,2.24
17,GTACGCTC,2.72
18,TTGCGCCC,2.61
19,CTACGCCT,2.79
20,TCACGCTC,2.5
21,TACCGACC,0.79
22,GTACGCCT,2.41
23,TTACGTAG,1.34
24,TGCCGCGA,0.629
25,TTACGCGA,1.73
26,TTCCGTCC,2.26

row,Sequence,relative CpG methylation activity
1,GTACGCCG,1.9
2,GACCGCTT,1.77
3,GACCGGCA,0.909
4,TAACGCTT,1.53
5,ATCCGCCG,2.1
6,ATACGCCT,2.76
7,GTCCGCTC,2.37
8,TTACGCTG,1.74
9,TGACGTAC,0.438
10,AACCGTCG,1.34
11,TTACGTCC,2.56
12,CGGCGTAC,0.625
13,CTACGCTT,2.38
14,TTACGCCT,2.38
15,GTTCGCTG,1.46
16,AGACGGTC,1.15
17,TGACGCTT,1.05
18,TTACGTTT,1.72
19,CTGCGCCC,2.19
20,ATCCGCCT,2.5
21,TTCCGCGT,1.64
22,TATCGTTG,0.26
23,CACCGCCA,1.32
24,ACACGCCG,1.92
25,TTGCGATA,1.13
26,CTTCGCTC,2.46

row,Sequence,relative CpG methylation activity
1,CGCCGCCT,1.48
2,ACTCGTAG,0.496
3,GGCCGGGC,0.75
4,CGCCGACA,0.962
5,TTACGTTA,2.55
6,TTTCGCTC,2.02
7,ATCCGCTA,1.78
8,GTCCGCTT,2.54
9,CCGCGTGG,0.205
10,CTGCGCCT,1.81
11,ACCCGACG,1.17
12,TATCGACT,0.753
13,GTACGCTA,1.98
14,TCTCGCCT,1.73
15,TTACGTCG,2.52
16,GTGCGCCT,2.43
17,ATACGCTC,2.73
18,GCGCGGGG,0.217
19,ATACGTAA,2.01
20,GCACGCCT,2.25
21,GAACGCCC,1.6
22,TTACGCTC,2.74
23,GAACGTCG,1.25
24,ATACGTCT,2.22
25,CGCCGCCC,1.77
26,CGACGATT,0.644

row,Sequence,relative CpG methylation activity
1,AACCGCCC,1.78
2,ATACGCAT,1.79
3,ACCCGGTC,1.19
4,GGACGCCC,1.88
5,GTCCGTCA,2.41
6,CTACGCAG,1.43
7,TGTCGGTC,0.542
8,ATACGTCC,2.56
9,CCCCGCCT,2.14
10,TAACGGCG,0.782
11,GTTCGCTC,2.37
12,TTACGTCT,2.14
13,GCACGACG,0.957
14,GTCCGCCC,2.41
15,GGACGTTG,0.114
16,ATGCGGCC,1.64
17,ATACGCCC,2.85
18,ATCCGTCC,2.61
19,CAACGCTC,1.36
20,GGCCGAGG,0.41
21,CTACGATC,2.4
22,TTGCGTCC,2.39
23,GGTCGAAA,0.512
24,CTCCGTCA,1.79
25,TCACGTCC,1.98
26,CCTCGCCT,2.37

row,Sequence,relative CpG methylation activity
1,TTGCGGTC,1.43
2,CTACGAGT,1.7
3,ATACGACC,2.41
4,TAACGTAC,0.748
5,TTCCGCCA,2.2
6,GCACGCTC,1.98
7,TAGCGCTG,0.34
8,TTACGTTG,1.34
9,TCTCGTGT,0.225
10,GCGCGAGA,0.455
11,GCACGTCA,1.86
12,TTCCGCGC,2.03
13,GTGCGCTC,2.03
14,CTACGTCC,2.8
15,GCTCGCCT,2.09
16,CCACGCCT,2.24
17,TGACGTCG,1.02
18,CTACGTCG,2.46
19,GCTCGGCC,1.3
20,TGCCGCCG,1.03
21,GGTCGTAT,0.455
22,ATACGCCG,2.33
23,GCCCGGAT,0.551
24,ATTCGCTC,1.94
25,CTGCGCCG,1.93
26,CAGCGCTC,1.08

row,Sequence,relative CpG methylation activity
1,TGCCGCTC,1.84
2,CCCCGCGC,1.17
3,CTACGCCA,2.74
4,TCACGCTG,1.32
5,CGACGCCT,1.29
6,TGACGTGA,0.475
7,CATCGACC,0.793
8,GTACGCCA,2.14
9,AAACGTCA,1.14
10,AGACGCCC,1.43
11,GGACGAGA,0.605
12,TTGCGACT,1.31
13,GGACGGGT,0.4
14,GAGCGCCT,1.95
15,CCACGTCC,1.94
16,CTACGCAC,2.15
17,TCACGACA,1.52
18,GTACGTCC,2.41
19,CTACGCTG,1.75
20,CGACGTTG,0.323
21,GTTCGGTT,0.726
22,CCACGCTC,2.5
23,CTACGCCC,2.62
24,TTCCGATC,2.29
25,CGCCGAGT,0.664
26,ACCCGCCT,2.44

row,Sequence,relative CpG methylation activity
1,ACGCGCGG,0.42
2,AGACGTCA,1.03
3,GGCCGCAA,0.657
4,ATCCGGAA,0.939
5,GTGCGTGC,1.11
6,TCACGCTA,1.56
7,CAACGCCC,1.52
8,AGGCGCCT,1.88
9,GACCGCTC,1.78
10,TGCCGCGC,0.766
11,ATCCGGAT,1.34
12,TCCCGAGT,0.977
13,ATCCGCTG,1.62
14,GTACGCGC,2.11
15,AACCGAGG,0.346
16,TCGCGTAG,0.412
17,CGCCGGCC,0.909
18,TTACGCCC,2.64
19,ATCCGTCG,2.08
20,CAACGTCC,1.67
21,GAGCGTAG,0.34
22,TCTCGACG,0.648
23,ATACGTCA,2.47
24,CCCCGATA,1.02
25,TTCCGCCT,2.6
26,TCCCGCAT,0.92

row,Sequence,relative CpG methylation activity
1,GTACGCAA,1.89
2,GTACGAGC,2.12
3,CCTCGGAT,0.744
4,ATGCGCCG,2.39
5,TATCGATG,0.224
6,GGCCGCCG,1.34
7,TAGCGGGT,0.231
8,CGTCGAGC,1.06
9,GTCCGTCT,2.14
10,CCACGTCA,1.71
11,TTACGCAT,2.29
12,GGTCGTCT,0.726
13,GGCCGTGC,0.353
14,GTCCGTCC,2.02
15,TTACGCGC,2.44
16,TTCCGACG,1.77
17,GTCCGCCG,2.46
18,ATACGCGC,1.93
19,GTTCGCAT,1.26
20,ATACGGTC,2.39
21,GGCCGCTT,1.75
22,GGACGATA,0.784
23,TGACGTCC,1.32
24,CGCCGATA,0.761
25,CCACGTCT,1.61
26,GCACGAGG,0.755

row,Sequence,relative CpG methylation activity
1,TCTCGAGG,0.357
2,CTCCGCTC,2.19
3,TAACGCCC,1.61
4,TTACGCGT,1.81
5,AGACGTAT,0.427
6,TTGCGTAT,1.47
7,AAGCGCAT,0.582
8,CTACGTGA,1.2
9,CTCCGTCG,1.92
10,CTACGAGA,1.72
11,TGCCGCTT,1.45
12,GACCGTCG,1.29
13,TTCCGCCG,2.55
14,CTGCGCAG,0.583
15,GTACGTCA,2.5
16,AACCGACT,0.927
17,GTCCGAAC,1.91
18,CTACGTCA,2.51
19,CTACGTAA,2.4
20,AAACGGTC,0.701
21,TTCCGCAT,1.78
22,TTACGCTT,2.62
23,CTCCGCCG,2.31
24,TGCCGTCT,1.28
25,AGCCGATT,0.672
26,CATCGGGA,0.259

row,Sequence,relative CpG methylation activity
1,TTACGCAC,2.32
2,ACACGCCT,2.44
3,GGCCGCCC,1.79
4,GTGCGCTT,2.47
5,TTACGCTA,1.94
6,TACCGTTT,0.414
7,ATCCGTCT,2.05
8,ACACGCTA,1.76
9,CGGCGTAA,0.615
10,ATACGAGC,2.39
11,CTTCGCAA,1.52
12,GTCCGCTG,1.42
13,CGACGCTC,1.38
14,AGACGAGA,0.731
15,CTACGATT,1.89
16,CTACGCTA,2.5
17,GCCCGCCC,2.25
18,AGCCGCCA,1.02
19,CGACGTCG,1.28
20,GCCCGGCG,0.38
21,ATACGCTT,2.67
22,TGACGACG,0.449
23,CCACGACG,1.18
24,GATCGTTT,0.404
25,ACACGTCC,2.46
26,GCACGGGC,1.47

row,Sequence,relative CpG methylation activity
1,GCACGATT,1.02
2,CTACGAGC,2.44
3,CTCCGTCC,2.65
4,GTCCGATC,2.18
5,TTCCGCTC,2.73
6,TTCCGCTA,2.3
7,CTGCGTCC,2.14
8,ACACGCTG,1.74
9,CGGCGTTT,0.165
10,GAGCGCTG,0.969
11,GAGCGCTT,2.07
12,GAACGAGC,1.12
13,TATCGCCT,1.86
14,TTACGTCA,2.5
15,GCTCGACA,1.04
16,ATCCGCGA,1.03
17,GTGCGCCG,1.79
18,AGACGATG,0.457
19,ACACGCTC,2.4
20,GTCCGCCT,2.6
21,ACACGTCA,2.19
22,ATACGCGT,1.9
23,CTTCGGGC,1.16
24,GTCCGCGG,0.584
25,CTCCGTCT,1.84
26,GTCCGCTA,1.9

row,Sequence,relative CpG methylation activity
1,ATACGACG,1.73
2,GTACGTAC,1.62
3,TAACGCCT,1.2
4,TCCCGAGA,1.02
5,CCTCGCCG,1.68
6,GTGCGCCC,2.22
7,CGCCGGTA,0.746
8,TCTCGCTG,1.57
9,TGCCGAGC,1.38
10,GAACGTCC,1.06
11,ATACGCTG,2.12
12,GTGCGCCA,2.05
13,TTCCGTGG,0.603
14,AAACGCTC,1.44
